Assay outcomes deposited in PubChem by National Center for Advancing Translational Sciences (NCATS).
In the library only some 4% were active in any assay of this set; here they are far more common.
TRHR agonist: qHTS for Small Molecule Agonists and Allosteric Enhancers of Human TRH Receptor: Primary Screen for Agonists | Thyrotropin-releasing hormone receptor (Homo sapiens), P34981 | TRHR cells, calcium flux fluo-8, FDSS agonist mode | activation, % at 2 µM | hit rate 0.18% among 360,000; also: 0% is about no effect
Target sequence (P34981 whole entry, looked up): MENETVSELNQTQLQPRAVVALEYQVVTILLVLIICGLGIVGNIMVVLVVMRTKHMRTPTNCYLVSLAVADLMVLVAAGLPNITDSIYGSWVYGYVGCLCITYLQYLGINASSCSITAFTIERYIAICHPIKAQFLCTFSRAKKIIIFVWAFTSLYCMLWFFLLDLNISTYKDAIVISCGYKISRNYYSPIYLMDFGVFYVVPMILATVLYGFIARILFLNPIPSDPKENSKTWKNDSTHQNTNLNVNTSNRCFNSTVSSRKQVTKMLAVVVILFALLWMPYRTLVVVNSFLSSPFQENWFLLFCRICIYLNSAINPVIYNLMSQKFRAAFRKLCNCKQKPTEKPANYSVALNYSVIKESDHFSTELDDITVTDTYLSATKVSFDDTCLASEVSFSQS
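Read-out: compound-evoked intracellular calcium rise in TRHR cells, fluo-8 dye, kinetic FDSS fluorescence at 1 s/cycle following a 10-cycle baseline. Cells cultured overnight before dye loading (30 min–1.5 h, RT).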
D1 potentiator: Potentiators of Human D1 Dopamine Receptor: qHTS; HEK293 TREx D1 cells, calcium flux, dopamine EC20 potentiation; AID 504651, 2011; potentiation, % at 10 µM; hit rate 0.036% among 360,000; D(1A) dopamine receptor (Homo sapiens), P21728; in the data active = potentiation above about 30%; also: 0% is about no effect
GRP78 ERSR act: qHTS for Inducers of the Endoplasmic Reticulum Stress Response (ERSR) in Human Glioma: qHTS. U87-MG GRP78 promoter luciferase reporter, 16 h. Potency, µM, without a hit: top-dose activation, most hits filed as activators. hit rate 0.02% among 420,000; active = well fitted activation curve with a large enough effect; also: potency is read from the fitted curve at half-maximal effect; series mostly up to about 76 µM; % of control where 0% means no effect; nearly all actives have a fitted effect of over 35% in size
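Stably transfected U87-MG human glioma cells carrying a GRP78-based luminescent sensor were seeded at 1000 cells/well, pin-dosed with compounds and incubated 16 h. Luciferase reagent was then added, and end-point luminescence was read after 10 min at room temperature.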
D1 antagonist: Antagonist of Human D 1 Dopamine Receptor: qHTS | D(1A) dopamine receptor (Homo sapiens), P21728 | HEK293 TREx D1 cells, calcium flux, dopamine EC80; active compounds read low | activity change, negative = inhibition, % at 10 µM | hit rate 3.2% among 360,000 | AID 504652, 2011; in the data active = activity change below about -30%; also: % is scaled to controls: 0 for no effect and ±100 for the full control effect
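HEK293 T-REx cells expressing inducible, force-coupled D1 receptor; no-wash Ca dye, 30–90 min RT. Cmpd → 180 s read at 1 Hz → EC80 DA → 180 s read.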
TRHR enhancer: qHTS for Small Molecule Agonists and Allosteric Enhancers of Human TRH Receptor: Primary Screen for Enhancers; Thyrotropin-releasing hormone receptor (Homo sapiens), P34981; TRHR cells, fluo-8 calcium fluorescence, EC20 TRH enhancement; enhancement, % at 2 µM; hit rate 0.66% among 360,000; AID 493056, 2011; in the data active = enhancement above about 30%; also: 0% is about no effect
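TRHR-expressing cells loaded with fluo-8 calcium dye were read kinetically (ex 480/em 530) during compound addition, then stimulated with an EC20 of TRH (10 nM final). Enhancement of the Gq-mediated intracellular calcium response was scored.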
D1 agonist: Allosteric Agonists of the Human D1 Dopamine Receptor: qHTS; hit rate 1% among 360,000; activation, % at 2 µM; HEK293 T-REx D1 cells, calcium flux, agonist mode; D(1A) dopamine receptor (Homo sapiens), P21728; also: 0% is about no effect
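Agonism was scored from calcium flux recorded over 180 s (1 read/s) after pintool compound addition, following a 10-cycle baseline. Cells were inducible force-coupled HEK293 TREx D1, plated overnight at 30 C and loaded with no-wash calcium dye.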
* hit, by the source's call; x = no result given; ! = a repeat was not active. Rule as the data show it, unless noted: active = activation above about 30%; inactive = the rest.

SMILES | TRHR agonist | D1 potentiator | GRP78 ERSR act | D1 antagonist | TRHR enhancer | D1 agonist
COC(=O)c1cccc(N2C(=O)C(Cl)=C(N3CCOCC3)C2=O)c1 | 0 | -3 | -4% | 0 | 1 | 1
CN1Cc2c(N3CCOCC3)nc3sc(C(=O)c4ccc(Br)cc4)c(N)c3c2CC1(C)C | 1 | -12 | -7% | -49* | -3 | 34*
CC(/C=C\c1cccnc1)=C/C(=O)O | 1 | -10 | -2% | -62*! | -3 | 3
CC[C@H](NC(=O)[C@H](CCCN=C(N)N)NC(=O)[C@H](Cc1c[nH]c2ccccc12)NC(=O)[C@@H](N)CS)C(=O)N[C@@H](CCCN=C(N)N)C(=O)N[C@@H](Cc1ccc(O)cc1)C(N)=O | x | x | -9% | x | x | x
COc1ccc(OC)c(NC(=O)CSc2n[nH]c(-c3ccccc3Cl)n2)c1 | 0 | 1 | -2% | 12 | -3 | 12
O=C(COC(=O)Cc1ccc(F)cc1)NCCc1ccccc1 | -1 | -3 | -2% | -5 | -1 | 2
CC1(C)CC(=NOC(=O)c2ccccc2)CC(C)(C)N1 | -1 | -1 | -1% | 15 | -6 | 3
O=C(C[C@H]1C(=O)N(c2ccccc2)C[C@@H]1Cc1ccccc1)Nc1ccccc1 | x | x | -5% | x | x | x
Cc1cccc(C(=O)NC(=S)NNC(=O)c2cccs2)c1 | 42* | -5 | 14% | -18 | -10 | 213*
CN(C)CCCOc1nn(Cc2ccccc2)c2ccccc12 | 1 | -8 | -2% | -31* | 17 | 18
CN(C)S(=O)(=O)c1ccc(C(=O)Nc2ccc(S(=O)(=O)NC3=NCCCCC3)cc2)cc1 | 0 | 3 | -3% | -6 | -3 | 7
O=C(Nc1csc([N+](=O)[O-])c1)Nc1c(Cl)cccc1Cl | 0 | -7 | -6% | -45* | 0 | 9
Cc1c(C(=O)NC(C)(C)C)sc2ncnc(NCCN(C)C)c12 | x | x | -4% | x | x | x
CC(NC(=O)c1ccccc1)C(=O)NC1CCCc2ccccc21 (stereo not given) | 0 | 0 | -2% | 8 | 3 | 4
O=C(CN1CCN(Cc2ccccc2Cl)C1=O)NCCc1ccc(Cl)cc1 | -1 | -1 | -3% | -33* | -8 | 3
CC(C)(S)C(=O)NC(CS)C(=O)O (stereo not given) | x | x | -4% | x | x | x
O=C(CCc1ccccc1Cl)Nc1cccc(S(=O)(=O)N2CCCC2)c1 | -1 | 5 | -2% | -32* | 15 | 7
CSc1ccc(CCNC(=O)c2ccc(-c3nc(COc4ccccc4)c(C)o3)cc2)cc1 | 0 | 0 | 1% | -63* | 3 | 0
CSc1nn(Cc2ccccc2C)c(NC(C)=O)c1S(=O)(=O)c1ccc(C)cc1 | 0 | -6 | -1% | -33* | 4 | 5
Cc1cc(C)cc(C(=O)OCC(=O)N2CCCC2)c1 | 1 | 4 | -3% | 3 | -7 | -1
CCCCCCCN1CCN=C1N(C)C | 0 | -5 | -3% | -35* | -2 | 0
Cc1ccc(C(=O)OCC(=O)N2CCCC2)cc1 | 0 | -7 | 2% | -56* | 13 | 1
Cc1ccc(C(=O)OCC(=O)NC2CCCC2)cc1 | -1 | -1 | 1% | -2 | 4 | 1
O=C(OCCN1C(=O)c2cccc3c(N4CCOCC4)ccc(c23)C1=O)c1ccc(Cl)cc1 | 29 | 0 | -2% | -2 | -2 | 93*
OCC1(O)OC[C@@H](O)[C@H]1O (stereo not given in full) | -2 | 2 | -1% | -1 | 6 | 5
SMILES | TRHR agonist | D1 potentiator | GRP78 ERSR act | D1 antagonist | TRHR enhancer | D1 agonist
Cc1ccc(S(=O)(=O)N(C)C)cc1NC(=S)NC(C)CCC(C)C (stereo not given) | 1 | -4 | -5% | -59* | -5 | 12
O=C(CSc1nnc(COc2ccc(Cl)cc2)o1)N1CCCC1 | -2 | -2 | 4% | 10 | -7 | 1
O=C(CSc1nccn1-c1ccc(F)cc1)Nc1ccc(OC(F)(F)F)cc1 | 0 | -5 | -2% | -76* | 1 | 0
COc1cc(C(=O)Nc2cccc(-c3nnc(-c4ccco4)o3)c2)ccc1OC(C)=O | 0 | -1 | -3% | 10 | -7 | -1
COc1ccc(OCC(=O)Nc2cc(-c3nc4ccccc4s3)ccc2C)cc1 | -1 | -1 | 0% | 2 | -6 | 5
O=C(NCc1ccco1)c1c(Cl)cccc1Cl | x | x | -3% | x | x | x
CSc1ccc(N2CCN(CCCNC(=O)Nc3ccccc3F)CC2)cc1 | 0 | -24 | 1% | -4 | -7 | 75*
COc1cc(/C=N\NC(=O)c2ccc(C)nc2)ccc1OC(=O)c1ccco1 | -1 | -1 | 13% | 1 | 3 | 0
COc1ccc(N(CC(=O)NCCOc2ccccc2)S(=O)(=O)c2ccc(C)cc2)cc1 | 0 | -7 | -6% | 4 | -6 | 2
CCOC(=O)N1CCN(C(=O)c2ccc(Cl)c(S(=O)(=O)N3CCCC3)c2)CC1 | 0 | 34* | -4% | -2 | 2 | 0
N[C@@H](CO)c1nnc([C@H](CCC(=O)O)NC(=O)C2CCNCC2)o1 | 0 | -6 | -2% | -38* | 0 | 0
N=C1/C(=C\c2coc3ccccc3c2=O)C(=O)N=C2SC=CN12 | 199* | -6 | 0% | -13 | 53* | 342*
Cc1ccc(CNc2nc(C)c(-c3ccn(CCN4CCOCC4)n3)s2)o1 | x | x | -3% | x | x | x
COc1cccc(-c2cc(C(F)(F)F)n3nc(C(=O)N4CCCCC4c4cccnc4)cc3n2)c1 (stereo not given) | -1 | -11 | -1% | -49* | 2 | 1
CCOc1cc(C(=O)OCc2cc(=O)n3nc(CC)sc3n2)cc(OCC)c1OCC | 0 | 3 | -3% | -8 | -8 | 0
CNC(=S)N1CCN(c2ccc(Cl)c(Cl)c2)CC1 | 1 | -7 | -2% | -31* | -1 | 10
Cc1ccc(NC(=O)COc2ccc(N(C)S(=O)(=O)c3ccc(F)cc3)cc2)cc1 | 0 | -7 | 1% | 2 | -2 | 2
